# Measured values taken from PubChem BioAssay AID488896 (Broad Institute, 2010).
# The whole screen tested about 320,000 compounds, of which about 3,100 (0.97%) were called active.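 Rule for the calls: active = mean replicate inhibition of at least 70% and a set share of replicates each scoring 70 or more; inconclusive = meets just one of the two criteria; inactive = fails both criteria.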 For the sample, actives were picked, then their nearest neighbours and some compounds at random.
# Molecular target: Scavenger receptor class B member 1 (Mus musculus) (UniProt Q61009)
# Sequence (Q61009 whole entry, looked up): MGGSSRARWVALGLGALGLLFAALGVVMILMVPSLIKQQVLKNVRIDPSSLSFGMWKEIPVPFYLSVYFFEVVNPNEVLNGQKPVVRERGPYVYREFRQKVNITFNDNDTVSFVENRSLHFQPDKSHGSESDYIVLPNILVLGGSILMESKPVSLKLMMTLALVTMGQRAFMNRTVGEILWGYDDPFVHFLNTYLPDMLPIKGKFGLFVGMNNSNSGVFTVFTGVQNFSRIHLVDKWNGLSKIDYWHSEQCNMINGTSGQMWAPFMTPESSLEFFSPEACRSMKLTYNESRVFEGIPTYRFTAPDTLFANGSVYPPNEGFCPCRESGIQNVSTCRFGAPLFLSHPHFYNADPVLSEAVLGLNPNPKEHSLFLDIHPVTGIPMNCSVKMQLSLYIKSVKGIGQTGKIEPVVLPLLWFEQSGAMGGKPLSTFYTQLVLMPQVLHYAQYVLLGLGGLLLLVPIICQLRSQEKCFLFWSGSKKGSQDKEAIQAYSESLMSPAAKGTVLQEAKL
# Assay: mouse SR-BI DiI-HDL uptake blockers – ldlA[mSR-BI] cells, fluorescence, single point, primary screen (AID 488896);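 note: 0% = median of neutral control wells and 100% = median of positive control wells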
# Details: ldlA[mSR-BI] CHO cells, 3 h, at 12.5 µM, stronger effect = higher value
row,SMILES,inhibition
1,Cc1ccc2occ(/C=N/NC(=O)c3ccccc3C)c(=O)c2c1,-16.4% (inactive)
2,CN1CCC(N(C)C(=O)c2ccc(Cl)c(S(=O)(=O)Nc3ccc(Cl)cc3)c2)CC1,-12% (inactive)
3,COc1cc(C(=O)NNC(=O)c2ccc(S(=O)(=O)N3CCCCC3)cc2)cc(OC)c1OC,-0.571% (inactive)
4,O=C(Nc1ccc(F)cc1)N1CCN(c2ccc(F)cc2)CC1,-29.4% (inactive)
5,COc1ccc2c(c1)C(c1cccs1)=NNC(c1cccnc1)=N2,-13.8% (inactive)
6,CC(C)CC(=O)N1CCN(Cc2cccc(Cl)c2)CC1,-7.62% (inactive)
7,O=C(O)c1ccccc1C(=O)Nc1nc(-c2ccccc2)cs1,-7.75% (inactive)
8,CS(=O)(=O)c1ccc2nc(NC(=O)c3ccc(Cl)nc3)sc2c1,32.9% (inactive)
9,CCOc1ccc(-n2c(O)c(/C=N/Nc3nc(C)cc(C)n3)c3ccccc3c2=O)cc1,34.2% (inactive)
10,COc1ccc(/C=C/C(=O)OCC(=O)N2CCN(S(=O)(=O)c3ccc(C)cc3C)CC2)cc1OC,71.9% (active)
11,O=C(O)c1ccc(OCC2CCCO2)cc1 (stereo unspecified),-17.3% (inactive)
12,O=C(CSc1nc2ccccc2[nH]1)N/N=C/C=C\c1ccccc1[N+](=O)[O-],4.51% (inactive)
13,Nc1nc(-c2ccccc2)cc(-c2ccccc2)n1,9.59% (inactive)
14,c1ccc2c(c1)OC1OC2Oc2ccccc21,-7.46% (inactive)
15,C=CCOC(=O)N1CCC2CC1c1cc(-c3ccc(OC)cc3)ccc12 (stereo unspecified),-4.14% (inactive)
16,CCOc1ccc(C(=O)Nc2ccc(S(=O)(=O)NCC3CCCO3)cc2)cc1OCC (stereo unspecified),82.5% (active)
17,O=C(NN=C1CCC(=NNC(=O)c2cccnc2)CC1)c1cccnc1,-14% (inactive)
18,COc1ccc(NC(=O)c2cccc(NC(=O)c3ccco3)c2)c(OC)c1,75.7% (active)
19,C/C(=N\NC(=O)c1ccc2ccccc2c1)c1cccnc1,-22.1% (inactive)
20,COc1ccc(C(CNC(=O)c2cccc(NS(=O)(=O)c3ccc(C)c(F)c3)c2)N2CCCC2)cc1 (stereo unspecified),-24.5% (inactive)
21,CC1(C)N=C(N)NC(Nc2ccc(Cl)cc2)=N1,-10.1% (inactive)
22,CCOC(=O)/C(=N\Nc1ccccc1[N+](=O)[O-])c1csc(Nc2ccccc2)n1,106% (active)

row,SMILES,inhibition
1,CCN1/C(=C/C(=S)Nc2ccccc2)Sc2ccccc21,80.2% (active)
2,CCCCN(C(=O)c1cccc(N2C(=O)c3ccccc3C2=O)c1)c1c(N)n(CCCC)c(=O)[nH]c1=O,9.37% (inactive)
3,Cn1c(=O)[nH]c2c(c(C(=O)O)nn2C)c1=O,-13.4% (inactive)
4,CCOc1ccc(-c2nnn(CC(=O)N3CCN(c4ccc(OC)cc4)CC3)n2)cc1OCC,82% (active)
5,O=C(CNC(=O)c1cc(S(=O)(=O)N2CCOCC2)ccc1N1CCCC1)Nc1ccc(F)c(F)c1,12.1% (inactive)
6,CCC1([N+](=O)[O-])COC(c2ccc(C(C)C)cc2)OC1 (stereo unspecified),-13.9% (inactive)
7,COc1ccc(/C=N/Nc2cc(N3CCOCC3)nc(C)n2)c(OC)c1,52.8% (inactive)
8,Cc1cc(OCCCC(=O)Nc2cc(S(=O)(=O)N3CCOCC3)ccc2N2CCOCC2)ccc1Cl,17.2% (inactive)
9,COc1cc(/C=N/NC(=O)Nc2ccccc2)ccc1OCCOc1ccccc1C,71.4% (active)
10,C/C(=N\NC(=O)c1ccoc1C)c1ccccc1O,95.2% (active)
11,COc1ccc(S(=O)(=O)N2CCCCC2)cc1NC(=O)c1cc([N+](=O)[O-])ccc1N1CCOCC1,23.2% (inactive)
12,COc1cccc(CC(=O)Nc2ccc(-c3csc(C)n3)cc2)c1,22% (inactive)
13,CCCCN1CC(COCc2ccccc2)OCCS1(=O)=O (stereo unspecified),-17.3% (inactive)
14,CN1CCOC1c1ccc(C2OCCN2C)cc1 (stereo unspecified),-6.99% (inactive)
15,COc1ccc(Nc2ccc3ccccc3c2)cc1,31.3% (inactive)
16,Nc1cc(=O)n(Cc2ccccc2)c(=O)n1Cc1ccccc1,0.22% (inactive)
17,Cc1ccc(OCCNC(=O)c2cccc(S(=O)(=O)N3CCN(Cc4ccccc4)CC3)c2)cc1,20.6% (inactive)
18,O=C1C[C@@H]2c3c(cccc3CN1Cc1ccccc1)C[C@@H](O)[C@H]2O,-2.09% (inactive)
19,CCOc1ccc(S(=O)(=O)N2CCN(C(=O)c3oc4ccccc4c3C)CC2)cc1,-15.2% (inactive)
20,COc1ccc(/C=C/C2=CC(C)(C)NC(=S)N2)c(OC)c1,78.2% (active)
21,O=C(Nc1ccc(-c2csc(Nc3cccc(C(F)(F)F)c3)n2)cc1)c1cccc(C(F)(F)F)c1,109% (active)
22,CCCCN1CC(CO)Oc2cccc(F)c2S1(=O)=O (stereo unspecified),-10.7% (inactive)

row,SMILES,inhibition
1,Cc1cccc(C(=O)Nc2ccccc2N2CCN(c3ccc(F)cc3)CC2)c1,74.9% (active)
2,O=C(OCCOc1ccccc1F)c1cc(S(=O)(=O)N2CCOCC2)ccc1F,12.6% (inactive)
3,O=S(=O)(Nc1ccc2ccccc2c1)N1CCCCC1,1.03% (inactive)
4,O=C1OC(Cc2ccccc2)C(c2ccccc2)C1=O (stereo unspecified),-5.71% (inactive)
5,COc1cc(OC)c(C(=O)NNC(=O)c2ccc(NS(=O)(=O)c3cccs3)cc2)cc1OC,-10.6% (inactive)
6,CC(=O)OC1CCC2(C)C(=CCC3C4CC(=O)N(O)C(=O)C4(C)CCC32)C1 (stereo unspecified),-19% (inactive)
7,CCN1CCC(O)(/C=C/c2ccc(C)cc2)C(C(=O)/C=C/c2ccc(C)cc2)C1 (stereo unspecified),24.5% (inactive)
8,CCc1nnc(NC(=O)c2cc(S(=O)(=O)N3CCN(CC)CC3)ccc2Cl)s1,-25.4% (inactive)
9,CCCC(=O)N(CCN1CCOCC1)c1nc2ccc(OCC)cc2s1,40.2% (inactive)
10,Nc1cccc(-c2cc(-c3ccccc3)nc(-c3cccc(N)c3)n2)c1,102% (active)
11,CCN1C[C@@H]2[C@@H]3C(=O)N(Cc4ccccc4)C(=O)[C@@H]3[C@](C)(C1=O)N2C(=O)c1ccc(C(C)(C)C)cc1,-30.1% (inactive)
12,Cc1cccc(NC(=O)c2cccc(S(=O)(=O)N3CCCC3)c2)n1,26.2% (inactive)
13,COc1cc(NC(=O)c2cccs2)ccc1NC(=O)c1ccccc1Cl,83.3% (active)
14,COc1ccccc1/C=N/Nc1nc(C)c(C(C)=O)s1,24.4% (inactive)
15,CC1=NN(C(=O)c2ccc(Br)cc2)C(O)(c2ccccc2)C1 (stereo unspecified),88.2% (active)
16,CCOc1ccc(N/C=C/C(=O)c2ccccc2)cc1,-1.21% (inactive)
17,O=C(Nc1cccc(S(=O)(=O)N2CCCCC2)c1)c1ccc2c(c1)OCO2,8.54% (inactive)
18,COc1cc2c(cc1OC)C(Cc1cc(OC)c(OC)cc1[N+](=O)[O-])=NCC2,-13% (inactive)
19,COc1ccc(CNCCCn2cnc3c(OCc4ccccc4)ncnc32)cc1,-7.17% (inactive)
20,Cc1cccc(-c2nc(Nc3ccc(O)cc3)c3ccccc3n2)c1,74.9% (active)
21,CSc1ncnc2c1ncn2CC(=O)C1CCC2C3CCC4=CC(=O)CCC4(C)C3CCC12C (stereo unspecified),-12.4% (inactive)
22,CC1(C)C(=O)CCC2(C)C1=CCC1C2C(=O)CC2(C)C1CCC2(O)C(=O)CO (stereo unspecified),-7.32% (inactive)

row,SMILES,inhibition
1,CCOc1ccccc1NC(=O)Nc1cc(OC)ccc1OC,76.1% (active)
2,CC(=O)c1cccc(-c2ccc(CN3C(CC(C)C)C(=O)N(Cc4cn(CC5CCCCC5)nn4)CCS3(=O)=O)cc2)c1 (stereo unspecified),48.8% (inactive)
3,CNN/C(N=Cc1ccc([N+](=O)[O-])s1)=N\S(=O)(=O)c1cc(C)c(Cl)cc1SCc1ccccc1,-9.94% (inactive)
4,COc1ccc(Nc2ncc(F)c(N3CCOCC3)n2)cc1,22.2% (inactive)
5,COc1ccccc1C(=O)Nc1ccc(NC(=O)c2ccco2)c(C)c1,44.6% (inactive)
6,CCOC(=O)[C@H]1[C@H]2COc3ccc(Br)cc3[C@@H]2N2C(=O)CN(C)C(=O)[C@@]12C,-11.5% (inactive)
7,C[C@@H]1ON(C)[C@H]2C[C@H]3c4cc(N5CCN(C)CC5)ccc4CCN3C(=O)[C@@H]12,-19.4% (inactive)
8,CC(C)(C)c1ccc(C(=O)NCCC(=O)NCc2ccco2)cc1,-4.1% (inactive)
9,O=C(CC1Sc2ccccc2NC1=O)NNc1ccc(Cl)c(Cl)c1 (stereo unspecified),45.6% (inactive)
10,CCCCN1C(=O)/C(=C2/C=CC=CN2C)SC1=S,8.97% (inactive)
11,Cc1cccc(NC(=O)c2sc3nc4c(c(-c5ccco5)c3c2N)CCC4)c1,77.8% (active)
12,CCN(CC)c1ccc(C(=O)N/N=C/c2ccc(N3CCOCC3)cc2)cc1,25% (inactive)
13,CCN1/C(=C\c2ccc3ccccc3[n+]2CC)Sc2cc(C)ccc21,55.6% (inactive)
14,CC(C)CC(=O)N1CCN(Cc2ccccc2Br)CC1,82.7% (active)
15,COc1cc(C2c3cc4c(cc3C(O)C3COC(=O)C23)OCO4)cc(OC)c1OC (stereo unspecified),-0.16% (inactive)
16,Cc1cccc(CC2(O)C(=O)Nc3ccccc32)n1 (stereo unspecified),-13% (inactive)
17,Cc1cccc(S(=O)(=O)CC(=O)Nc2nc(-c3ccccc3)cs2)c1,-18% (inactive)
18,CCOc1cc(NC(=S)NCCCOC)c(OCC)cc1NC(=O)c1ccco1,28.5% (inactive)
19,O=c1c2ccccc2ncn1CCc1ccncc1,-5.47% (inactive)
20,O=C(Nc1ccc(S(=O)(=O)Nc2nccs2)cc1)c1cccc(S(=O)(=O)N2CCOCC2)c1,-0.76% (inactive)
